CD11b adhes inh: inhibitors of human CD11b/CD18 binding to fibrinogen; AID 1497; K562 CD11b/CD18 adhesion to fibrinogen, ATPlite luminescence; Mn2+ added to activate the integrin; 0.54% of 93,000 active; P05107+P11215; inhibition, % at 10 µM;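 active means primary inhibition of 50% or more at 10 µM, then 40% or more on retest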
CD11b adhes enh: increases human CD11b/CD18 adhesion to fibrinogen; K562 CD11b/CD18 adhesion to fibrinogen, ATPlite luminescence; activation, % at 10 µM; 0.07% of 93,000 active; AID 1499;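 active means 10 µM primary screen giving 50% or more activity, confirmed by 40% or more on retest at that dose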
Cav32 inh: inhibitors of human Cav3.2 T-type calcium channel | O95180 | Cav3.2-expressing cells, Fluo-4 calcium fluorescence FDSS; hits give low values | B-score at 10 µM | 4% of 100,000 active | AID 449739;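 active means single-dose well whose peak fluorescence ratio is a statistical outlier from its plate by either plate-standardised score or position-corrected B-score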
Target sequence (O95180 whole entry, looked up): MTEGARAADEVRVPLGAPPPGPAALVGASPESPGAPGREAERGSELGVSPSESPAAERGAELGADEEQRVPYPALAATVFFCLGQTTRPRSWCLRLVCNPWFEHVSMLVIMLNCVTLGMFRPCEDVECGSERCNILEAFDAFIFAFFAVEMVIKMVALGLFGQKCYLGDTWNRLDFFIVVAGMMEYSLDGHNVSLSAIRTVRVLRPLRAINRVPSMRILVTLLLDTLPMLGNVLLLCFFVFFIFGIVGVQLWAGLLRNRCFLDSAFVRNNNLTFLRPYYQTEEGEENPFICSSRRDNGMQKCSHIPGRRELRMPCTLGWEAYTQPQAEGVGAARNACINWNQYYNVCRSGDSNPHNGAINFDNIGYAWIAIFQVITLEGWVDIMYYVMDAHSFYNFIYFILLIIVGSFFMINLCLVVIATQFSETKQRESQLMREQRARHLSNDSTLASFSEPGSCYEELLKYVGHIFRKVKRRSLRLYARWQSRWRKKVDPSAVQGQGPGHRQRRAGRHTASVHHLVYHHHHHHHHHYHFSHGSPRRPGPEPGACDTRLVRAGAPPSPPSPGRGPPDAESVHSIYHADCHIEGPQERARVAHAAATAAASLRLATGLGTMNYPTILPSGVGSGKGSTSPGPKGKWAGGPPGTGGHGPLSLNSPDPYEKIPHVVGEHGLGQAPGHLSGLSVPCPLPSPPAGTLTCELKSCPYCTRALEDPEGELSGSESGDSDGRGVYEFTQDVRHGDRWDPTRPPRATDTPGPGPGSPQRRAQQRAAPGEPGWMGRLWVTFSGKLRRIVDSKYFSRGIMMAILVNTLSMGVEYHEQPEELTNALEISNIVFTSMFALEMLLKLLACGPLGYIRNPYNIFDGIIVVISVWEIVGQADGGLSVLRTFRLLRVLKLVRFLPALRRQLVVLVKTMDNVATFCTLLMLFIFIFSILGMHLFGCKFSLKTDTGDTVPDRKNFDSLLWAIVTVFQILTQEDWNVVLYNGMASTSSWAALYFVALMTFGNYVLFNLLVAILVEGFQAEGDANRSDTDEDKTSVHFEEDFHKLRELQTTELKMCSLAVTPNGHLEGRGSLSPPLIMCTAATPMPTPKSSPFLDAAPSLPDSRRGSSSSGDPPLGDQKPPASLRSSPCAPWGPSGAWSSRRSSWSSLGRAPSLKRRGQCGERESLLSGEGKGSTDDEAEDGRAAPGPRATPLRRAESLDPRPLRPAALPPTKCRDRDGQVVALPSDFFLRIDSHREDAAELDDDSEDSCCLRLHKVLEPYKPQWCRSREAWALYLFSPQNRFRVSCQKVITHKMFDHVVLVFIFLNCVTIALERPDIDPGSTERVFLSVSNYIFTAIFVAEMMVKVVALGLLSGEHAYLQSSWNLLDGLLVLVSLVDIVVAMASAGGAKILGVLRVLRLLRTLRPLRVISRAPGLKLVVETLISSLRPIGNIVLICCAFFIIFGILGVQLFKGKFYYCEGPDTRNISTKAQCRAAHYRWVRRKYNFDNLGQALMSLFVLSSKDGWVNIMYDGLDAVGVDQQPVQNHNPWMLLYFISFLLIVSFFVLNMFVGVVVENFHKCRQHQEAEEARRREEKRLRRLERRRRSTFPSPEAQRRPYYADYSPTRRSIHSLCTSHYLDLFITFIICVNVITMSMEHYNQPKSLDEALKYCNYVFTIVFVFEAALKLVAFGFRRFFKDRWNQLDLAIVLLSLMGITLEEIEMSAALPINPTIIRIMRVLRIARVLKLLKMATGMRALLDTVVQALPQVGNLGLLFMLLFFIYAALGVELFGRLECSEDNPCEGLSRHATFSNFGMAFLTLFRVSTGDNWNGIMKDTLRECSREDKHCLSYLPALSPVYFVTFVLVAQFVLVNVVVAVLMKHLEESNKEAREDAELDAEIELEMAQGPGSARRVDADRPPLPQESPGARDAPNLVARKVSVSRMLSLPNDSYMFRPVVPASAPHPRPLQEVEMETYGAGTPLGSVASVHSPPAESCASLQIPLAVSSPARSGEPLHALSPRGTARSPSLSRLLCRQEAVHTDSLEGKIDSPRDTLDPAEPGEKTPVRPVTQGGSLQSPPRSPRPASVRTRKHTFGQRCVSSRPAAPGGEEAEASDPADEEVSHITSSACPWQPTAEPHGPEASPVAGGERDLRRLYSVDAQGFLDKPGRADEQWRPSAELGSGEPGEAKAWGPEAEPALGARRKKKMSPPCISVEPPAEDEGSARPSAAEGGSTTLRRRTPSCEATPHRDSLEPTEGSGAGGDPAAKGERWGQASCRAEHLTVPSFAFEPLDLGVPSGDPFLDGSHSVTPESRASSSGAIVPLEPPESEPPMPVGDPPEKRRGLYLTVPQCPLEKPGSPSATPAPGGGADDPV
E coli WT exp: growth inhibitors of E. coli BW25113 wild type. OD600 absorbance. growth inhibition, % at 100 µM. 0.15% of 98,000 active. AID 710;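 active means growth inhibition above about 50% at one test dose, limit read from the data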;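 further: growth measured after 20 h incubation at 37 °C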
* hit, by the source's call. This excerpt belongs to a sample that is enriched for hits.

`Cc1csc(NC(=O)CSc2nnc(Cc3cccn3C)n2CCc2ccccc2)n1` gave CD11b adhes inh 5.7, CD11b adhes enh 2.2, Cav32 inh -8.43* and E coli WT exp 5.0.
For CC(C)(C)c1ccc(C(=O)NCC(=O)OCc2ccc([N+](=O)[O-])cc2)cc1 the results were CD11b adhes inh -3.8 and CD11b adhes enh -2.3.
`CCn1c(SCC(=O)OCC(=O)N2c3ccccc3NC(=O)C2(C)C)nnc1-c1ccco1` gave CD11b adhes inh -9.8, CD11b adhes enh -2.2, Cav32 inh -0.334 and E coli WT exp 4.0.
For Cc1ccc(C(=O)N/C(=C\c2ccco2)C(=O)NCCCn2ccnc2)cc1C the results were CD11b adhes inh -11.7, CD11b adhes enh 0.0, Cav32 inh 0.138 and E coli WT exp 8.0.
Screening CCn1c(CCC(=O)Nc2nc3c(s2)CCCC3)nc2cc(S(=O)(=O)N(C)C)ccc21 returned CD11b adhes inh -12.6, CD11b adhes enh -1.9, Cav32 inh -1.43 and E coli WT exp 8.0.
Screening O=[N+]([O-])c1ccc(C2CCCC/C2=N/OCc2ccc(F)cc2)c([N+](=O)[O-])c1 (centres undefined) returned Cav32 inh -5.37* and E coli WT exp 2.0.
Screening COc1ccc(CC(=O)OCC(=O)NC(=O)NC23CC4CC(CC(C4)C2)C3)cc1 returned CD11b adhes inh -13.7, CD11b adhes enh 2.0, Cav32 inh -8.02* and E coli WT exp -5.0.
Screening CCSc1nnc(-c2sc3nnc(-c4ccccc4)c(-c4ccccc4)c3c2N)o1 returned Cav32 inh -5.6* and E coli WT exp -18.0.
`CCc1cc(C(=O)NNC(=S)Nc2ccccc2C)cs1` gave Cav32 inh -0.645.
O=C(CSCc1ccc(Cl)cc1)Nc1cccc(C(=O)Nc2ccccc2C(=O)O)c1 was read as CD11b adhes inh 7.1, CD11b adhes enh -0.3, Cav32 inh -6.86* and E coli WT exp -4.0.
`COc1ccc(C2C=C(c3ccc(C)cc3)Nc3ncnn32)cc1` (centres undefined) gave CD11b adhes inh 10.9, CD11b adhes enh 2.2 and E coli WT exp 0.0.
Screening COC(=O)c1cc(=O)n(Cc2ccco2)c(=Nc2ccc(F)c(Cl)c2)s1 returned CD11b adhes inh 4.0, CD11b adhes enh 7.4, Cav32 inh -1.9 and E coli WT exp -14.0.
Screening Cc1nn(Cc2cccc(C(=O)NC34CC5CC(CC(C5)C3)C4)c2)c(C)c1Br returned Cav32 inh -6.37*.
Screening COc1cccc(CNc2nc3ccccc3n2CCN2CCCCC2)c1 returned CD11b adhes inh 9.8, CD11b adhes enh -0.9, Cav32 inh 1.34 and E coli WT exp 19.0.
Screening N#CC(c1ccccc1)c1ccc(C(=O)c2ccc(F)cc2)cc1 (centres undefined) returned CD11b adhes inh 86.9*, CD11b adhes enh -7.1, Cav32 inh -0.652 and E coli WT exp -23.0.
`COc1ccc(-n2c(C)cc(C(=O)Cn3c(NCCO)nc4ccccc43)c2C)cc1` gave CD11b adhes inh -11.1, CD11b adhes enh -2.6, Cav32 inh -6.77* and E coli WT exp 5.0.
For Cc1ccc(NC(=O)/C(=C/c2cccs2)NC(=O)c2ccco2)cc1 the results were CD11b adhes inh -2.5 and CD11b adhes enh 3.4.
For Cc1cc(C)c(S(=O)(=O)c2ccccc2)c(OC(=O)c2c(Cl)cccc2Cl)n1 the results were CD11b adhes inh 16.6, CD11b adhes enh -1.1, Cav32 inh -4.57* and E coli WT exp -7.0.
O=C(/C=C/c1ccccc1)c1ccccc1 was read as Cav32 inh -0.736.
For C=CCOC(=O)C1=C(C)NC(=S)NC1/C=C/c1ccccc1 (centres undefined) the results were Cav32 inh -5.35 and E coli WT exp -1.0.
`CCOC(=O)C1=NN(c2ccc(F)cc2)C2=NC(C)=C(C(=O)OC)C(c3cccs3)N12` (centres undefined) gave Cav32 inh 0.00602.
CC(C)CNS(=O)(=O)c1ccc(CCC(=O)Nc2cc(Cl)ccc2Oc2ccccc2)cc1 was read as CD11b adhes inh 4.7, CD11b adhes enh 0.5, Cav32 inh -6.16* and E coli WT exp -16.0.
O=C1CSC(c2ccccc2F)N1c1cc(Cl)ccc1O (centres undefined) was read as CD11b adhes inh 13.4, CD11b adhes enh 0.3, Cav32 inh -3.67* and E coli WT exp 5.0.
Screening O=C(CSc1cccs1)Nc1ccc2ccccc2c1 returned CD11b adhes inh 9.0, CD11b adhes enh -5.7, Cav32 inh -5.29* and E coli WT exp 11.0.
Screening CCC(CC)C(=O)Nc1ccc(Sc2ccc([N+](=O)[O-])cc2)cc1 returned CD11b adhes inh -16.6, CD11b adhes enh -2.0, Cav32 inh -5.12* and E coli WT exp 3.0.
Cc1cc(C(=O)CSc2nnc(-c3ccc(Cl)cc3)n2C)c(C)n1CC1CCCO1 (centres undefined) was read as Cav32 inh 1.57 and E coli WT exp -6.0.
For Cc1cc(C(=O)Cn2nnc(-c3ccc(Cl)cc3)n2)c(C)n1CC1CCCO1 (centres undefined) the results were Cav32 inh -5.21* and E coli WT exp -1.0.
`Cn1c(CNC(=O)Nc2ccccc2)nnc1SCc1ccccc1` gave Cav32 inh 0.648 and E coli WT exp 22.0.
O=C(Nc1ccccc1-c1nnc(SCc2ccccc2)o1)c1ccccc1 was read as Cav32 inh -5.76* and E coli WT exp -32.0.
`Cc1ccc2[nH]c(=O)c(C(c3nnnn3C3CCCC3)N(Cc3cccnc3)Cc3ccco3)cc2c1` (centres undefined) gave CD11b adhes inh -6.9, CD11b adhes enh -0.8, Cav32 inh -2.12 and E coli WT exp -12.0.
O=[N+]([O-])c1ccc(N2N=C(c3ccco3)CC2c2ccccc2)cc1 (centres undefined) was read as CD11b adhes inh 12.6, CD11b adhes enh 14.5, Cav32 inh -5.01* and E coli WT exp -14.0.
Screening O=C(CSc1nnc(Cc2cccs2)n1C1CCCCC1)N1CCCc2ccccc21 returned CD11b adhes inh 12.7, CD11b adhes enh 10.7, Cav32 inh -7.17* and E coli WT exp -7.0.
`O=C(c1ccc(Cl)c(Cl)c1)N(Cc1ccco1)c1ccc(O)cc1` gave CD11b adhes inh 9.4, CD11b adhes enh 1.0, Cav32 inh -7.45* and E coli WT exp 3.0.
For CN(CC(=O)Nc1cccc(F)c1)C(=O)CCCc1cccs1 the results were CD11b adhes inh 3.2 and CD11b adhes enh 6.7.
Screening O=C1c2ccccc2C(=O)N1CC1c2ccccc2CCN1C(=O)C1CCCCC1 (centres undefined) returned CD11b adhes inh -52.7, CD11b adhes enh 2.0, Cav32 inh -2.48 and E coli WT exp -8.0.
`O=C(CCc1ccc(S(=O)(=O)NC2CCCCC2)cc1)N(Cc1ccccc1)Cc1ccccc1` gave Cav32 inh -5.84* and E coli WT exp -19.0.
For C=CCN(CC=C)Cc1c(C)[nH]c2ccc(C(=O)OCC)cc2c1=O the results were CD11b adhes inh 6.0, CD11b adhes enh 0.3, Cav32 inh 0.269 and E coli WT exp -2.0.
For CCOC(=O)/C(C#N)=C/c1ccc(-c2ccsc2C(=O)OC)o1 the results were Cav32 inh -7.02* and E coli WT exp -6.0.
CCOc1cc(N(CC)CC)ccc1/C=C(/C#N)c1nc2ccccc2[nH]1 was read as E coli WT exp -9.0.

Assay outcomes from PubChem.
